The results in this text go back to PubChem BioAssay (NCATS).

Molecules are shown by their SMILES. Values without a mark were called inactive. Records with an inconclusive call do not appear. Activity calls are given as the source filed them. Unless noted, the call rests on the fitted dose curve; in most records, active means well fitted curve in the direction sought with a large enough effect; inconclusive means small, poorly fitted or top-dose-only effect, or another doubt; inactive means no such curve, though single readings can be large; an effect the other way counts as inactive or inconclusive.

Experiment [1] addresses 3',5'-cyclic-AMP phosphodiesterase 4B (Homo sapiens) (UniProt Q07343). The experiment can be described thus: qHTS Assay for Inhibitors of PDE-IV (AID 607; active means well fitted activation curve with a large enough effect in the main read-out, with a control signal flat, not every such curve was filed as active; further: % of control where 0% means no effect). Summed up:
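Live HEK293 cells with a modified cyclic nucleotide-gated (CNG) channel report intracellular cAMP via membrane-potential dye fluorescence (ex 535/em 590 nm). Endogenous PDE-IV was targeted. Compounds were tested at up to 22.9 uM final; RO 20-1724 100 uM served as control.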
For orientation: qHTS replaces the single test concentration by a dilution series.

The nature of experiment [2]: Cell Viability - Mesenchymal (AID 546).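 Further: cells exposed to compound for 40 hours before reading.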 The following applies: mesenchymal cells viability, qHTS; activity change, negative = cytotoxicity: at 91.7 µM (top of the series). Summed up: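 Human kidney mesenchymal cells from normal renal glomeruli, 1000 cells/well, rested 5 hr at 37 °C, then treated 40 hr at 37 °C in complete medium. Cellular ATP read by CellTiter-Glo luminescence; AC50 from Hill-equation fits.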

A short description of experiment [3]: Cellular Toxicity (caspase-3) HepG2 (AID 654).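 Further: cells exposed to compound for 16 hours before reading; 0% = DMSO alone and 100% = caspase signal from 100 µM tamoxifen.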 Summed up:
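HepG2 cells (1500/well) were treated 16 h at 37 °C in complete medium, then caspase 3/7 activity was read by Caspase-Glo luminescence. Data were normalized to DMSO and 100 uM tamoxifen; AC50 came from Hill-equation fits of qHTS concentration-response.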

Experiment [4] can be described thus: Cellular Toxicity (caspase-3) BJ (AID 658).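 Further: 0% = DMSO basal and 100% = 10 µM staurosporine.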 Summed up:
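BJ human foreskin fibroblasts, 1000 cells/well, treated 16 hours at 37 °C in complete medium; caspase 3/7 activity by Caspase-Glo luminescence after 1 hr at room temperature. Normalized to DMSO and 10 uM staurosporine; AC50 from Hill fits.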

A short description of experiment [5]: Cellular Toxicity (caspase-3) SK-N-SH (AID 661). Further: potency means the concentration at half of the fitted maximal effect.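 On caspase-3 activation: 0% = DMSO basal and 100% = 10 µM staurosporine.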 Summed up: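 Human SK-N-SH neuroblastoma cells, 1500/well, were exposed to compounds for 16 hours at 37 °C. Caspase-Glo 3/7 luminescence was normalized to DMSO (basal) and 10 uM staurosporine (100%), and AC50 came from a Hill fit.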
Experiment [6] in a line: Cellular Toxicity (caspase-3) H-4-II-E (AID 663).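 Further: cells exposed to compound for 16 hr before readout.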 The settings on record: H-4-II-E rat hepatoma, scaled: DMSO 0%, 100 µM tamoxifen 100%; at 92.2 µM (top of the series). Summed up: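 Rat hepatoma H-4-II-E cells (1500/well) plated 5 hr, then exposed to compound titrations for 16 hr at 37 °C. Caspase-Glo 3/7 luminescence read after 20 min at RT; data normalized to DMSO and 100 uM tamoxifen, AC50 from Hill fits.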

A short description of experiment [7]: Cellular Toxicity (caspase-3) Hek293 (AID 664).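 Further: cells exposed to compound for 16 h at 37 °C before readout.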 The following applies: HEK293 caspase-3 activation, DMSO = 0%, 100 µM tamoxifen = 100%; at 92.2 µM (top of the series). Summed up: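 HEK293 cells in complete medium treated 16 h at 37 °C, then Caspase-Glo 3/7 luminescence read after 20 min at room temperature. Normalized to DMSO and 100 uM tamoxifen; AC50 from Hill fit of concentration-response.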

The nature of experiment [8]: Cellular Toxicity (caspase-3) Jurkat (AID 655).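 Further: cells exposed to compound for 16 h at 37 °C before reading.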 Further: potency means the concentration at half of the fitted maximal effect. Summed up: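 Luminescent caspase-3/7 readout (aminoluciferin substrate cleavage) in human T-cell leukemia Jurkat cells after 16 hr compound exposure. Concentration-response normalized to DMSO and 100 uM tamoxifen; AC50 by standard Hill equation.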
Experiment [9] can be described thus: Cellular Toxicity (caspase-3) MRC-5 (AID 659).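 Further: 0% = DMSO basal and 100% = 10 µM staurosporine.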 Summed up:
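MRC-5 human normal lung fibroblasts, 1500 cells/well, treated 16 h at 37 °C in complete medium. Caspase 3/7 measured by Caspase-Glo luminescence after 1 h at room temperature. Normalized to DMSO and 10 uM staurosporine; AC50 from Hill fit.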

Experiment [10] can be described thus: Cellular Toxicity (caspase-3) Mesangial (AID 660). The settings on record: Potency: caspase-3 activation. Summed up:
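Human renal glomerular mesangial cells, 1000/well, 5 h at 37 C before 16 h compound treatment. Caspase-Glo 3/7 luminescence after 20 min; normalized to DMSO and 100 uM tamoxifen, AC50 from Hill fit.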

3',5'-cyclic-AMP phosphodiesterase 4B (Homo sapiens), sequence (Q07343 whole entry, looked up): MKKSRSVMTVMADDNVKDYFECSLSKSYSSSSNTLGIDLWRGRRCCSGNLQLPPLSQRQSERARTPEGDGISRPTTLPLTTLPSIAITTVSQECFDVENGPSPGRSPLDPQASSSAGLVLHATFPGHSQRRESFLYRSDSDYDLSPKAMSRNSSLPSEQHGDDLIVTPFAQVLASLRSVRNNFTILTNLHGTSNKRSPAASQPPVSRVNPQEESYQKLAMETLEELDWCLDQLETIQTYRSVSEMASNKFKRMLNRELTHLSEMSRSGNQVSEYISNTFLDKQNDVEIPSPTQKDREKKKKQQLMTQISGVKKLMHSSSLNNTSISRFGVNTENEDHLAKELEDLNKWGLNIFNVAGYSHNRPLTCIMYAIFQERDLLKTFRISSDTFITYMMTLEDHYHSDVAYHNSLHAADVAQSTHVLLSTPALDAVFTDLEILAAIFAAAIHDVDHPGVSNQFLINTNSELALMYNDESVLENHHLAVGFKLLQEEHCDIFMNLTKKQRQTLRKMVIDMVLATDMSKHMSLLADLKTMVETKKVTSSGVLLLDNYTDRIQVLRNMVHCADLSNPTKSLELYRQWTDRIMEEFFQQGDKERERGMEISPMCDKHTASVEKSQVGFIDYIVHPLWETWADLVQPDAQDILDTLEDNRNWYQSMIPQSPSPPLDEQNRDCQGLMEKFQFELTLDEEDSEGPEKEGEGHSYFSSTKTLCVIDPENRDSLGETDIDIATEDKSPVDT

`O=c1[nH]c2cc(C(F)(F)F)ccc2n1-c1cc(C(F)(F)F)ccc1O`: the result in experiment [1] was inactive.
For `COc1cc(/C=C/C(=O)CC(=O)/C=C/c2ccc(O)c(OC)c2)ccc1O`, the Potency result in [2], in experiment [3] and in experiment [5] was “inactive” in each case. Besides, in experiment [4], the outcome was inactive. Also, the caspase-3 activation in experiment [6] was 1.39%; in experiment [7] it was 27.4%.
On to `COc1cc(CNC(=O)CCCC/C=C/C(C)C)ccc1O`, for which the Potency result in experiment [2], in experiment [3], in experiment [8], in experiment [10] and in experiment [5] was “inactive” throughout. For the same compound, the call in [4] and in experiment [9] was inactive. Also, the values for the caspase-3 activation in [6] and in experiment [7] were 1.09% and 0.218%, respectively.
With `Nc1ccc([N+](=O)[O-])cc1O`, the Potency entry in experiment [2], in experiment [3], in experiment [8], in experiment [10] and in [5] was “inactive” each time. For the same compound, the outcome in experiment [4] and in experiment [9] was inactive. In addition, the caspase-3 activation was 2.85% in experiment [6] and -2.49% in experiment [7].
In the case of `Cc1c(Nc2ncccc2C(=O)O)cccc1C(F)(F)F`, the compound was classed as inactive in experiment [1].
The same measure, in the same setting: in the case of `O=S(=O)(c1cccc2c(I)cccc12)N1CCCNCC1` it was “inactive”.
On the same count and under the same terms, in the case of `N#C/C(=C\c1ccc(O)c(O)c1)C(=O)c1ccc(O)c(O)c1` it was “inactive”.
Turning to `N=C1N=C(N)c2cc3ccccc3cc21`, the activity change, negative = cytotoxicity in [2] was -91.8% (active). The Potency result in experiment [10] was “inactive”. For the same compound, the Potency in experiment [5] was 31.6 µM (active). Further, the caspase-3 activation is 153% (active) in experiment [6] and 9.9% in experiment [7].
Take `O=C1CN(/N=C/c2ccc([N+](=O)[O-])o2)C(=O)N1`: the Potency entry in [2], in experiment [3], in [8], in experiment [10] and in [5] was “inactive” each time. Further, the compound was classed as inactive in experiment [4] and in experiment [9]. The caspase-3 activation was -0.519% in experiment [6] and -0.37% in [7].
Turning to `c1cnc2c(c1)ccc1cccnc12`, the Potency entry in experiment [2], in experiment [3], in [10] and in experiment [5] was “inactive” throughout. For the same compound, the result in experiment [1], in experiment [4] and in experiment [9] was inactive. Further, the Potency in experiment [8] is 6.31 µM (active). For the same compound, the caspase-3 activation in experiment [7] was -4.62%.
Regarding `Nc1ccc(O)c([N+](=O)[O-])c1`, the Potency result in experiment [2], in [3], in experiment [8], in [10] and in experiment [5] was “inactive” each time. Moreover, the compound was classed as inactive in experiment [4] and in experiment [9]. Also, the caspase-3 activation is 4.05% in experiment [6] and 0.408% in experiment [7].
